Experimental data taken from the supplement of paper PMC11732987, “Enantioselective OTUD7B fragment discovery through chemoproteomics screening and high-throughput optimisation” (Communications Chemistry, 2025).

Key:
Experiment in all cases: log2 ratio of Biotin-Ahx-Ub-VS probe labelling (fragment/DMSO); higher = less target engagement (more negative = stronger competition), active = hit call of the paper (q ≤ 0.05, log2 ratio ≤ -1)
Settings in all cases: compound concentration: 200 uM; treatment time: 3 h
USP19 = target: T1, USP19 (UniProt O94966)
T1 sequence (whole entry): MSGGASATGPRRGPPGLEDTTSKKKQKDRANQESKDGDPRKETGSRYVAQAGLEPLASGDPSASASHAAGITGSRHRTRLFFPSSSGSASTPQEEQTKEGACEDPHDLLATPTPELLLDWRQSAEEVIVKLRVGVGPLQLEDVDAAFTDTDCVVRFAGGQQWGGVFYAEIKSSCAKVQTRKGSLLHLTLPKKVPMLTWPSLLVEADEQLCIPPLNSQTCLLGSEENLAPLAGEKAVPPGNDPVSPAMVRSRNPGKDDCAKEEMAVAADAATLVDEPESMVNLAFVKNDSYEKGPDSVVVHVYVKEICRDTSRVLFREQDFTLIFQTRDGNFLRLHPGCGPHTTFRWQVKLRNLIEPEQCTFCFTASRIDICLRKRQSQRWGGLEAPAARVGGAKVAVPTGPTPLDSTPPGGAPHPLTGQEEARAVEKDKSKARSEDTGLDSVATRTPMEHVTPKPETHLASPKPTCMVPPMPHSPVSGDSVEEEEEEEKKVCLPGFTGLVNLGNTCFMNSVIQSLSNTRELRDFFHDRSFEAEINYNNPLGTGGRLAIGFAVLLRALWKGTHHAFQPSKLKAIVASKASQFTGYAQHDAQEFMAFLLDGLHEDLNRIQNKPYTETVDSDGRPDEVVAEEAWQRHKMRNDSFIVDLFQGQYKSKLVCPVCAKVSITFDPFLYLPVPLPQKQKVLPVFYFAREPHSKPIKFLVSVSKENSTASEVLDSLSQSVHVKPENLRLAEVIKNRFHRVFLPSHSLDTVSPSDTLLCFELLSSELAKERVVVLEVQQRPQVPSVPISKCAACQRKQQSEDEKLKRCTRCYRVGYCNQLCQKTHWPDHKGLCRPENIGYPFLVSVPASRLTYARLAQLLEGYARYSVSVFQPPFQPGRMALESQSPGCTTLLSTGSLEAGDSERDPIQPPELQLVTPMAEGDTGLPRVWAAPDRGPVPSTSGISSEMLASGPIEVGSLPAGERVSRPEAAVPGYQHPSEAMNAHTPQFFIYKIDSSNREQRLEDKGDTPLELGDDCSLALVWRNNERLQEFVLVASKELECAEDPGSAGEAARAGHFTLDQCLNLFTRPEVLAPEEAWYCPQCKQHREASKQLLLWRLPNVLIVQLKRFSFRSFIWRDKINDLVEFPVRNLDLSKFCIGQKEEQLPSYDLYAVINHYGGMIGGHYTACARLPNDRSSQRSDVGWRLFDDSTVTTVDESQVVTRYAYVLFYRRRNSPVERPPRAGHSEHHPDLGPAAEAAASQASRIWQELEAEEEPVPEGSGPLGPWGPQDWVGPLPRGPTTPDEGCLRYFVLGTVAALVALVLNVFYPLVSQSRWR
In short: (§1)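 HEK293T lysate in Tris/CHAPS/IGEPAL buffer with protease inhibitors (495 µg per sample) was given fragment at 200 µM or vehicle for 3 h, in triplicate. It then received Biotin-Ahx-Ub-VS at 0.5 µM final for 1 h. Labelled DUBs were NeutrAvidin-enriched, digested with LysC and trypsin, and run by diaPASEF LC-MS/MS. Values are average log2 fragment/vehicle ratios by unpaired t-test on global-median-normalised Spectronaut quantities of proteins with ≥2 unique peptides.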

USP24 = USP24 (UniProt Q9UPU5)
USP24, sequence (Q9UPU5 whole entry): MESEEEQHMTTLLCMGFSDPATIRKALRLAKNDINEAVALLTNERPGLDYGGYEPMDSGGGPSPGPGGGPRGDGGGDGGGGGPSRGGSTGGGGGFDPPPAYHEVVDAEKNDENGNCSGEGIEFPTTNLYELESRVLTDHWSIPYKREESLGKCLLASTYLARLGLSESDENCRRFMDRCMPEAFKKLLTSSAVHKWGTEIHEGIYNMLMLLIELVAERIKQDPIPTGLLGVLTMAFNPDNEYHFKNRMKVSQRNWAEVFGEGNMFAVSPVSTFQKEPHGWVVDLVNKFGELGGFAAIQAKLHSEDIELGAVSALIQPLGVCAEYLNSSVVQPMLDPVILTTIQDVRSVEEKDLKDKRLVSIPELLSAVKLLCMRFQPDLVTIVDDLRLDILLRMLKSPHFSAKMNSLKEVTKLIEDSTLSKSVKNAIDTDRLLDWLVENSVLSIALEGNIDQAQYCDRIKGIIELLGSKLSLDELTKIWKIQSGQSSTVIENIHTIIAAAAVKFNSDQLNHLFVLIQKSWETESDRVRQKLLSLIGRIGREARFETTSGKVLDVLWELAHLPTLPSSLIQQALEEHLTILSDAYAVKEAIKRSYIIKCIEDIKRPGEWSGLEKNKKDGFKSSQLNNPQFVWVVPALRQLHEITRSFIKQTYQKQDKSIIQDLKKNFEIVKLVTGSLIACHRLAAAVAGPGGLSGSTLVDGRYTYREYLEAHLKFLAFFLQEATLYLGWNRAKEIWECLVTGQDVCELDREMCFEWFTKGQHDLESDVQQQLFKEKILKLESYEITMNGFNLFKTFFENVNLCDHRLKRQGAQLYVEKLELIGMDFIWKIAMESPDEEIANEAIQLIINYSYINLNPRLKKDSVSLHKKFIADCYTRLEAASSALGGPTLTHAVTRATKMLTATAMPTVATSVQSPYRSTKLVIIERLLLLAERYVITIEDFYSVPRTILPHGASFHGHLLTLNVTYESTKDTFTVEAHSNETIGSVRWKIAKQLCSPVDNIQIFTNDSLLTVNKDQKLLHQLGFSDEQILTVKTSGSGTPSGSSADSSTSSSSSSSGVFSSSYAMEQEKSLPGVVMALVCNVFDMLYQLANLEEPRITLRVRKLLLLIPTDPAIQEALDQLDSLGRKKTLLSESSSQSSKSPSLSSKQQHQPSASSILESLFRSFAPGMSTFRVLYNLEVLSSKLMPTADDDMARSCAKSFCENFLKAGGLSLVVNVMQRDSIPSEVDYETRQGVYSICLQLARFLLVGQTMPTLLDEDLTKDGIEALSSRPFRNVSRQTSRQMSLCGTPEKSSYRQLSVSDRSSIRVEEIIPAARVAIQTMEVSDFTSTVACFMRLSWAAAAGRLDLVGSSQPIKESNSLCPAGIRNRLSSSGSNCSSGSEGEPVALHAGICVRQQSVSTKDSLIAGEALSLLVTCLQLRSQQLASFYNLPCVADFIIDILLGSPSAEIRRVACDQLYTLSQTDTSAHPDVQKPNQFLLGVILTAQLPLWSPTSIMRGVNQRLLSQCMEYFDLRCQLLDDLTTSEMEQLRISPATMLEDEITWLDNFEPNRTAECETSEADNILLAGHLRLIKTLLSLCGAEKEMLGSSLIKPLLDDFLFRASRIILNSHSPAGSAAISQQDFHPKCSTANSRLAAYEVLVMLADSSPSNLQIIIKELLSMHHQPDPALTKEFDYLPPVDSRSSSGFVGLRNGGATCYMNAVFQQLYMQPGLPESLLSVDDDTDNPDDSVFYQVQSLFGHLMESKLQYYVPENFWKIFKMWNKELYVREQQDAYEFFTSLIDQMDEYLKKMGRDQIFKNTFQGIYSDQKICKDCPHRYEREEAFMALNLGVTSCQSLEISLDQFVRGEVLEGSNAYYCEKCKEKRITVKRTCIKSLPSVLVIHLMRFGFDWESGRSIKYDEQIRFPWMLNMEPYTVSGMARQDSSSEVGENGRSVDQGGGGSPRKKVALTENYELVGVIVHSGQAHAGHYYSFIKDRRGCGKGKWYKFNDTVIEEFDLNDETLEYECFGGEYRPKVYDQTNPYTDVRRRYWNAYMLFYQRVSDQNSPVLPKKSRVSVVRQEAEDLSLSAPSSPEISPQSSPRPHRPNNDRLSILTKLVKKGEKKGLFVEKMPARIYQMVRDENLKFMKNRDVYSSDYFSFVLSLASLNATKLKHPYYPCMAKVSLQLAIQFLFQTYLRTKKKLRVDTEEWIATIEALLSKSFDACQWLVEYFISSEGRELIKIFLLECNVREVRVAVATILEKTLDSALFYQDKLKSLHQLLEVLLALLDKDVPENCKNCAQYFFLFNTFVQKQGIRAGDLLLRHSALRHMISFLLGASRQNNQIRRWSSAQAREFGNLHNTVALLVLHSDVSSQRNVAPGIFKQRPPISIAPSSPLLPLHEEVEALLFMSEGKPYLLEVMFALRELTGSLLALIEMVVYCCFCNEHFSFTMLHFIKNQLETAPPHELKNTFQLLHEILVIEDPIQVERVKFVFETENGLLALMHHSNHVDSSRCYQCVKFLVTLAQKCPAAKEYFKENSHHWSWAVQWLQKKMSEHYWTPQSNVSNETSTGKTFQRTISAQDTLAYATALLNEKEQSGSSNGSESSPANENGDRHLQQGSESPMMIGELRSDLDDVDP
In short: as §1

USP25 = target: T2, USP25 (UniProt Q9UHP3)
T2 sequence (whole entry): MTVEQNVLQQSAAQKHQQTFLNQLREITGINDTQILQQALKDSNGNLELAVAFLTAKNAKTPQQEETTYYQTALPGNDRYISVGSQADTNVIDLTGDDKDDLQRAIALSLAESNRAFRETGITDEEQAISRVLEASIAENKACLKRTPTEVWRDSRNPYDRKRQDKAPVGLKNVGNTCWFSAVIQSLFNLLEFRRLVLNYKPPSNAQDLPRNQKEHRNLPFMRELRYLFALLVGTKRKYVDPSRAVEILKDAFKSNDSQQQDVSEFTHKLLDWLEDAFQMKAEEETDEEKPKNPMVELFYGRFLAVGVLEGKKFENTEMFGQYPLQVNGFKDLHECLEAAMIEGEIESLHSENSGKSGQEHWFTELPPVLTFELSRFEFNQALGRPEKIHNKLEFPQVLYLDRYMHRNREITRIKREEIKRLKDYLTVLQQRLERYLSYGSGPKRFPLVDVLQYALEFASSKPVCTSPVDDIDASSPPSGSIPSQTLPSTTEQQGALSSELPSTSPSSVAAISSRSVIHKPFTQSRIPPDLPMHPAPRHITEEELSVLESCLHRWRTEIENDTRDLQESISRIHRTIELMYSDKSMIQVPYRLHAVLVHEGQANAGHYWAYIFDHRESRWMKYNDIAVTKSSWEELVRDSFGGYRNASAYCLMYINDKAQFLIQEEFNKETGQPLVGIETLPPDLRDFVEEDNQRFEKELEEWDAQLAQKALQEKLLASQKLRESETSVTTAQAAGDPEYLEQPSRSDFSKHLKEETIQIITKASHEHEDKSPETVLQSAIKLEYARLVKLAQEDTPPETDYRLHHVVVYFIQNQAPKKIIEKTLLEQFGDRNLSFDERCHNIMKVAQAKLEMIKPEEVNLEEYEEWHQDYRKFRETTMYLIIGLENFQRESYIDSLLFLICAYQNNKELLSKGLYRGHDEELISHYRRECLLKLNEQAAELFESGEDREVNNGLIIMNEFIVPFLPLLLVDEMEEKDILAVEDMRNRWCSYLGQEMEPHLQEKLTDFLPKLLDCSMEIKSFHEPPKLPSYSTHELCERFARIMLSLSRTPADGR
In short: as §1

USP28 = target: T3, USP28 (UniProt Q96RU2)
T3 sequence (whole entry): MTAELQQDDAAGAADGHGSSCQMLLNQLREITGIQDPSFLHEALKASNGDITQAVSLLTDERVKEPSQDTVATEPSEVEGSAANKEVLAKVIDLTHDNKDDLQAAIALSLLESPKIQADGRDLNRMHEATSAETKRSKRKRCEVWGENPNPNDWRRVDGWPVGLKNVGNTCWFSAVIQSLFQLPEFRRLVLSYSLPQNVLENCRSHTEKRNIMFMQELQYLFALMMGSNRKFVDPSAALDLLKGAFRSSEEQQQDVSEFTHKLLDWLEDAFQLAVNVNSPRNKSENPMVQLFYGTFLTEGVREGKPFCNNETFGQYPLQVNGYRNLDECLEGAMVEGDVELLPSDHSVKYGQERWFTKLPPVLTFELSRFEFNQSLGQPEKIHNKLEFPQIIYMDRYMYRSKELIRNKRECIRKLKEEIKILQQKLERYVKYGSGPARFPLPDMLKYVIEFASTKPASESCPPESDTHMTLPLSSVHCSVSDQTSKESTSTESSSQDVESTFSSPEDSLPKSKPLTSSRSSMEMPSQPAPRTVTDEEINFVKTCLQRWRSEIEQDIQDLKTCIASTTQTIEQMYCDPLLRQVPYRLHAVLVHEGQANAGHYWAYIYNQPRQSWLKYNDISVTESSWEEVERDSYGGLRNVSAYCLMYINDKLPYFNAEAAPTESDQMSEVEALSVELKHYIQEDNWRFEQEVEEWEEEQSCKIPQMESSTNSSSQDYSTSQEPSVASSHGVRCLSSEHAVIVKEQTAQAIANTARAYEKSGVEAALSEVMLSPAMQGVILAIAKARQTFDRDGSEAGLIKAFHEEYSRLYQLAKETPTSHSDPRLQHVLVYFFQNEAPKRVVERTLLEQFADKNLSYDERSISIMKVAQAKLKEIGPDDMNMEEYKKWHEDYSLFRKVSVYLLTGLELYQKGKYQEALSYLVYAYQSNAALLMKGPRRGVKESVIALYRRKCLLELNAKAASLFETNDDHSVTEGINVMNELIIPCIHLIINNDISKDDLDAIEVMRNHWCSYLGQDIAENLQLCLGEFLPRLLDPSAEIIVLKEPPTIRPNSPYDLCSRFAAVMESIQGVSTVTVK
In short: as §1

Measured: log2 ratio of Biotin-Ahx-Ub-VS probe labelling

Cl.O=C(CN1CCN(C(=O)CCl)CC1)Nc1ccc(F)cc1
inactive: USP19 -0.172 | USP24 -0.098 | USP25 0.0867 | USP28 0.0845
